# Laboratory results published in PubChem BioAssay AID652115 (Broad Institute, 2013).
# Values joined by “and” are separate entries in the source; they are usually repeats but may differ in a detail not shown here. Equal entries are not always repeated. Among all 330,000 compounds or so, about 3,800 (1.2%) were called active. Rule as the data show it: active = inhibition above about 15%; inconclusive = no clear call, values can overlap the other calls; inactive = below that. Shown is part of a subset that was picked to be rich in actives. A structure can be active in one record and inactive in another.
# Target: NAD-dependent protein deacylase sirtuin-5, mitochondrial (Homo sapiens) (UniProt Q9NXA8)
# Sequence (Q9NXA8 whole entry, looked up): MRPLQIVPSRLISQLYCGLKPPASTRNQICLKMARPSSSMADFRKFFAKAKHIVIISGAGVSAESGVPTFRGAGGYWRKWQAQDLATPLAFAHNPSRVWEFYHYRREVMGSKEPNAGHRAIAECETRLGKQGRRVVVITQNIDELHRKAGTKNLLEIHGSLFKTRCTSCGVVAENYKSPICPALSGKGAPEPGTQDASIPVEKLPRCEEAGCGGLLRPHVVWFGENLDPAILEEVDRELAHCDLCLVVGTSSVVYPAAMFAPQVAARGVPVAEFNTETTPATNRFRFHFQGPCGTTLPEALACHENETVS
# Experiment: SIRT5 desuccinylase inhibitors, primary screen, biochemical, fluorescence imaging, single point, set 5 (AID 652115)
# Settings: Purified SirT5, succinyl-peptide AMC, trypsin-coupled fluorescence; at 15 µM; stronger effect = higher value
row,Compound,inhibition
1,COc1ccc(S(=O)(=O)Nc2ccc3c(c2)C(=O)N([C@H](C)CO)C[C@@H](C)[C@@H](CN(C)Cc2ccccc2)O3)cc1,3.29% (inactive)
2,CCOC(=O)Cc1ncccc1C(=O)Nc1ccc(OC(F)(F)F)cc1,-0.166% (inactive)
3,Cc1nnc(SCC2=C(C(=O)O)N3C(=O)C(NC(=O)Cn4nc(C)c(Cl)c4C)C3SC2)s1 (stereo unspecified),-1.34% (inactive)
4,C=CCC[C@H](Cc1ccc(F)cc1)C(=O)OC[C@H](C)NC(=O)[C@H](CC=C)CC(=O)N(CCO)Cc1ccccc1,16.9% (active)
5,Cc1nc(N2[C@H](CO)[C@H](c3ccccc3)[C@H]2CNCC2CCCCC2)sc1C,5.49% (inactive)
6,COc1ccc(C[C@@H]2CCc3cnnn3COC[C@H](c3ccccc3)NC2=O)cc1,2.11% (inactive)
7,N#Cc1c(N2CCCCC2)nc(N)c2c(N)nc(SCC(=O)O)cc12,7.29% (inactive)
8,C[C@H]1CN([C@@H](C)CO)S(=O)(=O)c2ccc(C#Cc3ccncc3)cc2O[C@@H]1CN(C)C(=O)Nc1ccc2c(c1)OCO2,4.3% (inactive)
9,Nc1nc2c(ncn2[C@@H]2O[C@H](CNS(=O)(=O)N3CCc4ccccc4C3)[C@@H](O)[C@H]2O)c(=O)[nH]1,2.78% (inactive)
10,CCCNC(=O)N1C[C@H](C)[C@@H](OC)CN(C)C(=O)c2ccc(NS(C)(=O)=O)cc2OC[C@@H]1C,-4.54% (inactive)
11,COc1ccc(OC)c(CN2CCN(C(=O)CNC(=O)c3cc(C)cc(C)c3)CC2)c1,-1.91% (inactive)
12,CC(=O)c1nc2ccccc2n1Cc1ccccc1,-2.51% (inactive)
13,Cc1ccccc1S(=O)(=O)N[C@@H]1CC[C@H](CCn2cc(-c3ccc(F)cc3)nn2)O[C@@H]1CO,-4.75% (inactive)
14,Cc1ccc(C(=O)NCC(=O)NC2CC2)cc1,-1.54% (inactive)
15,O=C(CSc1nc2ccccc2c(=O)[nH]1)Nc1nc(-c2ccc(Br)cc2)cs1,-5.37% (inactive)
16,O=C(C[C@@H]1CC[C@H]2[C@@H](COC[C@@H](O)CN2Cc2nccs2)O1)NCc1ccc(-c2ccccc2)cc1,3.03% (inactive)
17,CNC(=O)C[C@@H]1CC[C@H]2[C@H](COc3ccc(NC(=O)c4cccc(OC)c4)cc3C(=O)N2C)O1,2.09% (inactive)
18,COc1ccc(NC(=O)Nc2ccc3c(c2)C(=O)N([C@@H](C)CO)C[C@@H](C)[C@@H](CN(C)C(=O)CCCN(C)C)OCCCC[C@@H](C)O3)cc1,-2.34% (inactive)
19,O=C(C[C@@H]1CC[C@@H]2[C@H](COC[C@H](O)CN2S(=O)(=O)c2ccc(Oc3ccccc3)cc2)O1)NCCN1CCCCC1,-3.74% (inactive)
20,CC(C)CC#Cc1ccc2c(c1)O[C@@H](CN(C)C(=O)Nc1ccccc1F)[C@@H](C)CN([C@@H](C)CO)S2(=O)=O,18.7% (active)
21,COCC(=O)N1CC2(C1)[C@H](c1ccc(-c3cccc(F)c3)cc1)[C@@H](CO)N2C(=O)COC,-3.18% (inactive)
22,O=C(C[C@H]1C=C[C@H](NC(=O)Nc2ccccc2F)[C@@H](CO)O1)NCc1ccc(Cl)cc1,-6.94% (inactive)

row,Compound,inhibition
1,COc1ccc(C#Cc2ccc3c(c2)[C@]2(C(=O)N3)[C@H](c3ccccc3OCCO)N3[C@H](c4ccccc4)[C@H](c4ccccc4)OC(=O)[C@H]3[C@@H]2C(=O)N2CCCCCCC2)cc1,0.608% (inactive)
2,C[C@H]1CCCCO[C@H](CN(C)C(=O)Nc2ccccc2)[C@@H](C)CN([C@@H](C)CO)C(=O)c2cc(NC(=O)Nc3ccc4c(c3)OCO4)ccc2O1,11.6% (inactive)
3,CCCC#Cc1ccc([C@H]2[C@@H](CO)N3CCCCN(S(=O)(=O)CC)C[C@H]23)cc1,-3.78% (inactive)
4,O=C(COC(=O)c1ccc(O)cc1O)NC(=O)c1ccccc1,0.616% (inactive)
5,COCCNC(=O)C1CCN(S(=O)(=O)c2ccc3c(c2)OCCO3)CC1,-1.09% (inactive)
6,Cc1ccnc(NC(=O)c2ccc(Cl)c([N+](=O)[O-])c2)c1,-6.51% (inactive)
7,C[C@@H]1CN([C@@H](C)CO)C(=O)c2cc(NC(=O)C3CC3)ccc2O[C@H]1CN(C)C,41.9% (active) and -3.15% (inactive)
8,CO[C@H]1CC[C@H]2CCOc3c(C#N)cccc3C(=O)N(C)CC3(CCCCC3)CC(=O)N(C)C[C@@H]1O2,-0.489% (inactive)
9,C[C@@H]1CN([C@@H](C)CO)C(=O)c2cc(NC(=O)Nc3cccc4ccccc34)ccc2O[C@@H](C)CCCCO[C@@H]1CN(C)S(=O)(=O)c1ccc(Cl)cc1,18.7% (active)
10,O=C(NCC[C@@H]1CC[C@H](NC(=O)C2CC2)[C@H](CO)O1)c1cnccn1,1.79% (inactive)
11,O=C(C[C@H]1CC[C@H]2[C@@H](COC[C@H](O)CN2Cc2nccs2)O1)NCc1ccc(Oc2ccccc2)cc1,-0.449% (inactive)
12,CN(C)C(=O)c1ccc(-c2ccccc2[C@@H]2[C@@H](C#N)N(C(=O)C3CCCC3)[C@H]2CO)cc1,-3.26% (inactive)
13,CCCNC(=S)N1CCC(NC(=O)c2ccc(OC)cc2)CC1,2.19% (inactive)
14,COCC(=O)Nc1ccc2c(c1)C(=O)N(C)C[C@@H](OC)[C@H](C)CN(C(=O)c1cccnc1)[C@H](C)CO2,5.23% (inactive)
15,Cc1ccc(NS(=O)(=O)c2ccc(N/N=C/c3ccccc3OCC(=O)O)c([N+](=O)[O-])c2)c(C)c1,-2.15% (inactive)
16,CC1COc2ccccc2N1C(=O)c1ccc(F)cc1 (stereo unspecified),22.7% (active)
17,CN(C)CC(=O)Nc1ccc2c(c1)[C@H]1C[C@H](CC(=O)NCc3ccccn3)O[C@@H](CO)[C@H]1O2,-6.14% (inactive)
18,Cc1nn(-c2ccccc2)c2c1c(C)c(CCC(=O)NCC1CCCO1)c(=O)n2C (stereo unspecified),39.7% (active)
19,O=C(C[C@@H]1CC[C@H](NC(=O)Nc2ccc3c(c2)OCO3)[C@H](CO)O1)NCc1ccccc1,-2.1% (inactive)
20,Cc1noc(C)c1S(=O)(=O)N(C)C[C@@H]1OCCCC[C@@H](C)Oc2ccc(NC(=O)c3ccccc3)cc2C(=O)N([C@H](C)CO)C[C@H]1C,0.24% (inactive)
21,Cc1ccccc1S(=O)(=O)N[C@H]1CC[C@H](CCn2cc(-c3ccc(F)cc3)nn2)O[C@H]1CO,-0.59% (inactive)
22,CCNC(=O)[C@@H]1[C@@H](CO)[C@@H]2Cn3c(ccc(C4=CCCC4)c3=O)[C@H]1N2Cc1ccccc1,-12.8% (inactive)

row,Compound,inhibition
1,O=C(C1CCCCC1)N1CC2(C1)[C@H](c1ccccc1)[C@H](CO)N2CC1CCCC1,5.17% (inactive)
2,CC(C)NC(=O)N(C)C[C@H]1Oc2ncc(-c3ccc(C(=O)N(C)C)cc3)cc2C(=O)N([C@H](C)CO)C[C@H]1C,-4.27% (inactive)
3,CCOC(=O)c1ccc(Nc2cc3ccccc3c(=O)[nH]2)cc1,-0.372% (inactive)
4,CCOc1ccc(/C=C2\SC(=S)N(NC(=O)c3ccncc3)C2=O)cc1OC,-1.31% (inactive)
5,CC1CCN(C(=S)c2cccc(O)c2)CC1,0.61% (inactive)
6,COc1cccc(/C=C2\SC(=S)N(CCCC(=O)N3CCOCC3)C2=O)c1,-0.302% (inactive)
7,Cc1noc(C)c1NC(=O)N(C)C[C@@H]1Oc2cc(C#CCC(C)C)ccc2S(=O)(=O)N([C@H](C)CO)C[C@@H]1C,10.8% (inactive)
8,C[C@@H]1CN([C@H](C)CO)S(=O)(=O)c2ccc(-c3cncnc3)cc2O[C@H]1CN(C)C(=O)Cc1ccccc1,1.64% (inactive)
9,C[C@H](CO)N1C[C@H](C)[C@H](CN(C)Cc2ccc3c(c2)OCO3)OCCCC[C@H](C)Oc2ccc(NC(=O)c3ccccc3)cc2C1=O,3.6% (inactive)
10,N#C[C@H]1[C@H](c2ccc(-c3cccc(F)c3)cc2)[C@@H](CO)N1C(=O)NC1CCCC1,3.71% (inactive)
11,CN(C)c1ccc2c(c1)[C@H]1C[C@H](CC(=O)NCc3ccc(Cl)cc3)O[C@H](CO)[C@H]1O2,15.9% (active)
12,CN(c1ccccc1)S(=O)(=O)c1ccc(C(=O)NCCc2ccccc2)cc1,-1.73% (inactive)
13,C[C@@H]1CN([C@@H](C)CO)C(=O)c2cc(C#CC3CCCCC3)cnc2O[C@H]1CN(C)S(=O)(=O)c1ccccc1,17.9% (active)
14,Cc1ccc(S(=O)(=O)N2C[C@H](O)COC[C@H]3O[C@H](CC(=O)N[C@H]4CCN(Cc5ccccc5)C4)CC[C@@H]32)cc1,-1.53% (inactive)
15,C[C@@H]1CN([C@H](C)CO)S(=O)(=O)c2ccc(C#CC3CCCCC3)cc2O[C@H]1CN(C)C(=O)Cc1ccncc1,0.678% (inactive) and -0.925% (inactive) and 15.2% (active)
16,COc1ccc(-c2ocnc2C(=O)Nc2ccc3c(c2)CCC3)cc1,22.1% (active)
17,COc1cnc(SCc2ccc(Cl)c(Cl)c2)nc1Cl,-1.51% (inactive)
18,CCS(=O)(=O)N1CC(=O)N2[C@H](CO)[C@@H](c3ccc(C#Cc4cccc(F)c4)cc3)[C@@H]2C1,-0.525% (inactive)
19,CCNC(=O)Nc1ccc2c(c1)C(=O)N(C)[C@H]1CC[C@H](CC(=O)NCC3CCCCC3)O[C@@H]1CO2,3.92% (inactive)
20,Cc1noc(C)c1S(=O)(=O)Nc1ccc2c(c1)C(=O)N([C@H](C)CO)C[C@H](C)[C@H](CN(C)C(=O)NC1CCCCC1)OCCCC[C@H](C)O2,0.076% (inactive)
21,C=CCN1C(=O)C(O)(CC(=O)c2ccccn2)c2ccccc21 (stereo unspecified),26.6% (active)
22,O=C(C[C@@H]1C[C@@H]2c3cc(NC(=O)C4CCC4)ccc3O[C@@H]2[C@@H](CO)O1)NCc1ccccc1,5.94% (inactive)
